Gli-Sufu antag: antagonists of Gli-Sufu signaling | Sufu-KO-LIGHT fibroblasts, Gli luciferase reporter luminescence | inhibition, % at 5 µM | 340,000 compounds, 0.74% hits | AID 588413;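 active = inhibition above about 55%, limit read from the data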;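 note: 0% = DMSO-treated cells and 100% = wells with medium but no cells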
NR5A2 inv ag: NR5A2 inverse agonism in reporter assay; HEK293T StAR-luciferase reporter, LRH-1 transfected, 24 h; O00482; AID 602396; 360,000 compounds, 0.13% hits; inhibition, % at 3.6 µM;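 active = inhibition above the mean inhibition of all tested compounds plus 3 SD, cut at about 73% in these data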;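 note: 0% = DMSO wells and 100% = reporter-only cells lacking LRH-1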
SRC3 inh: inhibits human SRC3 coactivator; Q9Y6Q9; HEK293 GAL4-SRC3 luciferase reporter, luminescence; AID 588352; inhibition, % at 3.6 µM; 360,000 compounds, 0.17% hits;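 active = inhibition above a per-campaign cutoff, the mean of all compounds plus 3 SD, cut at about 60% in these data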;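 note: 0% = DMSO-treated cells and 100% = gossypol-treated cells at 36 µM; higher means less SRC3-driven luciferase light from the GAL4 reporter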
Target sequence (Q9Y6Q9 whole entry, looked up, the tested form may be a part): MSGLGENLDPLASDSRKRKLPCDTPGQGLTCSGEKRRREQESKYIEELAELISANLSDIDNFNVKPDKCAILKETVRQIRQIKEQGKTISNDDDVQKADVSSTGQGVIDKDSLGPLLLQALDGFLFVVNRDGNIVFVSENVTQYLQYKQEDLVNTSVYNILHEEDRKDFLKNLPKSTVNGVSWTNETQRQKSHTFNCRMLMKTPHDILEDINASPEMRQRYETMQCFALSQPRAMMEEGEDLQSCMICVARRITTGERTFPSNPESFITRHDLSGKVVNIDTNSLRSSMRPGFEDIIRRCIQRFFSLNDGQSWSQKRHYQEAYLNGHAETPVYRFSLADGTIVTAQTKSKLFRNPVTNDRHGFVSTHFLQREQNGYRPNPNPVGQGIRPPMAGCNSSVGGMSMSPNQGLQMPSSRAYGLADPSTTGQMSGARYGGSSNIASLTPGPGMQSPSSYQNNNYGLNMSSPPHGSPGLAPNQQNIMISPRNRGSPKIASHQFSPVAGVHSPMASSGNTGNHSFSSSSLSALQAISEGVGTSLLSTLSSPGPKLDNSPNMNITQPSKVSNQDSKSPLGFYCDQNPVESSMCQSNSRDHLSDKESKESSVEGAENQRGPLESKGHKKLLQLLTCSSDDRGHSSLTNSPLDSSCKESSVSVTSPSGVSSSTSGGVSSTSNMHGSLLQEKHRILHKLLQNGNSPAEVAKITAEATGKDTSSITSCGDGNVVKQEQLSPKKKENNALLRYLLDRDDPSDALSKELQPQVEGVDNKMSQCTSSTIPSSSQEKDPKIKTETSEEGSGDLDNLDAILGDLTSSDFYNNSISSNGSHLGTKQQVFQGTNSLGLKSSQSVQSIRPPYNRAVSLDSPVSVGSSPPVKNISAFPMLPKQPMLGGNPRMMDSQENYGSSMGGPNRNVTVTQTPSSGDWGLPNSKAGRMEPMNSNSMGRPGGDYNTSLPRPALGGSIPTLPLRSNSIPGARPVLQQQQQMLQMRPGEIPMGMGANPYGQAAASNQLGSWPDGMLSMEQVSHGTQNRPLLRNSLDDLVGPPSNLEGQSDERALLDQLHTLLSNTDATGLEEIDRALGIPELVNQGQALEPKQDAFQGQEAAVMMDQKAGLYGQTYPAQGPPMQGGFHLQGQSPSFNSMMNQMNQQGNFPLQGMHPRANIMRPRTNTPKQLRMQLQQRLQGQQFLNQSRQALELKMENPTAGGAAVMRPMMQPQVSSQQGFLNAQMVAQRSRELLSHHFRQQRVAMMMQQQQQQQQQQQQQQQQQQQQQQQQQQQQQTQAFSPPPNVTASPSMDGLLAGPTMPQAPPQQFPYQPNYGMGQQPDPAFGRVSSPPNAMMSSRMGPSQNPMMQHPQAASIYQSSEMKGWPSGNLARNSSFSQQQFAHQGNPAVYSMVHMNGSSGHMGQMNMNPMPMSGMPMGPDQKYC
NCOA1 inh: inhibitors of human steroid receptor coactivator 1 (SRC1). Q15788. HEK293 GAL4-SRC1 luciferase reporter, luminescence. inhibition, % at 3.6 µM. 360,000 compounds, 0.12% hits. AID 588354;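 active = inhibition above the campaign mean plus 3 SD, with each screening campaign given its own cutoff, cut at about 60% in these data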;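 note: 0% = DMSO treated cells and 100% = gossypol at 36 µM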
NR2F2 inh: inhibitors of human COUP-TFII (NR2F2); HEK293T NGFI-A luciferase reporter, luminescence; inhibition, % at 8.6 µM; 370,000 compounds, 0.7% hits; AID 686940;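 active = inhibition above a per-plate cutoff, mean inhibition of test wells between control levels plus 3 SD, cut at about 38% in these data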;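 note: cells cotransfected with COUP-TFII expression vector driving the NGFI-A reporter; 0% = median of COUP-TF2 test wells and 100% = reporter-only cells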
SRC2 inh: human SRC2 (NCOA2) inhibition; Q15596; HEK293 GAL4-SRC2 luciferase reporter, luminescence; inhibition, % at 9 µM; 370,000 compounds, 0.17% hits;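 active = inhibition above the mean inhibition of all tested compounds plus 3 SD, set per campaign, cut at about 52% in these data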;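 note: 0% = DMSO treated cells and 100% = cells given Gossypol at 36 µM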
An asterisk follows results filed as active; · = not tested or not shown. This is a sample that favours compounds with a hit; in the whole collection about 1.3% have one here.

SMILES	Gli-Sufu antag	NR5A2 inv ag	SRC3 inh	NCOA1 inh	NR2F2 inh	SRC2 inh
CC(C)(C)S(=O)N1C[C@@H]2CC(=O)C(CCO)=C2[C@H]1CCO (stereo partly drawn)	·	·	·	·	8	-15
C[C@H]1[C@H](c2ccccc2)Oc2cccc(NCCc3ccccc3)c2S(=O)(=O)N1Cc1cccc(Cl)c1	·	·	·	·	1	-2
CC1=C(C(=O)OCc2ccc3c(c2)OCO3)C(c2ccccc2)NC(=O)N1 (stereo not drawn)	-14	47	70*	71*	30	54*
CCc1ccc(/C=C2\SC(=S)N(CCCC(=O)Nc3ccccc3C(=O)O)C2=O)cc1	7	8	1	0	-6	22
CC(=O)c1ccc(N2CCN(S(=O)(=O)c3ccc4c(c3)CC(C)N4C(=O)C3CC3)CC2)cc1 (stereo not drawn)	67*	7	-8	2	6	15
O[C@@H](Cc1ccccc1)[C@@H](/C=C/c1ccccc1)NCCc1ccccc1	·	·	·	·	-9	-23
COc1ccc(NC(=O)N(C)C[C@H]2OCCCC[C@H](C)Oc3ccc(NC(=O)Nc4cccc5ccccc45)cc3C(=O)N([C@@H](C)CO)C[C@H]2C)cc1	·	·	·	·	2	0
CCCCNc1ccc2c(c1)OC[C@H](C)NS2(=O)=O	·	·	·	·	-12	-21
COc1cccc2c1C1COC3C4CC(C(=O)O)C(C(C2)N13)N4C (stereo not drawn)	21	88*	5	21	-20	22
Cc1cc(C)c(C(=O)Cn2cnc3cc([N+](=O)[O-])ccc3c2=O)cc1C	7	-5	-25	-33	-15	12
CC(=NNC(=S)Nc1cccc(Cl)c1)c1ccccn1	57*	46	67*	58	8	30
Cc1cc(NC(=O)CCC(=O)N(c2ccccc2C)C(C(=O)NC2CCCC2)c2ccccc2)no1 (stereo not drawn)	5	8	-15	-7	12	-34
CCc1ccc(S(=O)(=O)/N=C2/C=C(Sc3ncn[nH]3)C(=O)c3ccccc32)cc1	1	95*	88*	83*	·	·
CC(=O)Nc1nc(-c2ccc3c(c2)CCN3S(C)(=O)=O)cs1	-48	-49	-61	-32	-28	-42
CC1=C(C(=O)Nc2cc(C(=O)NCc3ccccc3)ccc2C)SCCO1	·	23	7	-12	-17	10
CCC(=O)NC(c1ccc(Cl)cc1Cl)c1ccc2cccnc2c1O (stereo not drawn)	89*	65	56	27	-16	16
O=C(N/N=C/c1c(O)ccc2ccccc12)c1cccnc1	68*	92*	77*	57	-21	36
Cc1ccc(-c2nc(CSCC(=O)N3CCN(c4ccccn4)CC3)c(C)o2)cc1	25	32	-1	-5	47*	3
COc1nc(Nc2nc3ccccc3c(=O)[nH]2)nc2ccc(C)cc12	63*	6	9	-1	24	-35
Cc1ccc2nc(-c3ccco3)c(Cc3ccsc3)n2c1	·	·	·	·	-18	-12
COc1cc2c(cc1OC)/C(=C/C(C)=O)OC2	·	13	·	·	-12	13
CCNC(=S)N/N=C(\C)c1ccc(N2CCOCC2)cc1	5	-7	4	3	-8	-4
Cn1cc(C(=O)N/N=C/c2c(O)ccc3ccccc23)ccc1=O	43	25	62*	32	11	40
CC(C)(C)c1nnc(N/N=C/c2cc(Br)ccc2O)n(N)c1=O	55	2	76*	67*	5	32
Cc1ccc(CNC(=O)CC(C)S(=O)(=O)c2ccc3c(c2)NC(=O)CS3)o1 (stereo not drawn)	-14	3	22	14	-8	14
SMILES	Gli-Sufu antag	NR5A2 inv ag	SRC3 inh	NCOA1 inh	NR2F2 inh	SRC2 inh
CN1CCCN(S(=O)(=O)c2ccc3c(c2)n(C)c(=O)c(=O)n3C)CC1	·	·	·	·	-14	-4
CC(C)N1CC(C(=O)Nc2ccc(Cl)cc2Cl)CC1=O (stereo not drawn)	·	3	13	6	-10	-17
O=[N+]([O-])c1ccc(Sc2cccc3cccnc23)cc1	-31	-2	-25	-16	-26	-21
Cc1ccc2nc(C(F)(F)F)c(C#N)c(N)c2c1	-8	25	36	38	34	54*
COc1ccc(C(=O)c2c(C(F)(F)F)oc3c2C(=O)c2ccccc2C3=O)cc1OC	22	2	32	9	43*	13
CCOC(=O)CNC(=O)CSc1nc(-c2ccc(C)cc2)ns1	-18	-9	-1	-8	4	2
CN(c1ccccc1)S(=O)(=O)c1ccc(NC(=O)c2nc(S(C)(=O)=O)ncc2Cl)cc1	16	-2	-20	-26	-1	56*
C=CCNc1nc(-c2ccccn2)nnc1-c1ccccc1	48	33	-2	-2	-45	21
S=c1[nH]nc(C2CCCCC2)n1/N=C/c1ccncc1	-17	16	69*	71*	24	46
Cc1nc2ccccc2c2oc(C(=O)N3CCC(N4CCCCC4)CC3)cc12	20	-79	6	9	·	·
CC(C)n1cc(/C=C/c2cc[n+](C)cc2)c2ccccc21	71*	42	35	31	34	-6
COc1ccc(-c2nnn(CC(=O)N(Cc3ccccc3Cl)C(C(=O)NCC3CCCO3)c3ccco3)n2)cc1OC (stereo not drawn)	23	-14	11	-11	7	95*
COc1ccc(Nc2nc(NCC3CCCO3)c3ccccc3n2)c(OC)c1 (stereo not drawn)	41	6	22	13	8	-4
Cc1ccc(S(=O)(=O)N(C)C)cc1NC(=S)N1CCN(Cc2ccc3c(c2)OCO3)CC1	55*	11	1	0	19	19
Nc1ncnc(N2CCc3ccccc32)c1[N+](=O)[O-]	-25	33	65*	73*	35	44
COC(=O)[C@]12C[C@H](CC(=O)N3CCCCC3)C(=O)N(Cc3ccc4c(c3)OCO4)C1=C[C@H](COCc1ccccc1)O[C@@H]2C	·	·	·	·	18	10
CCn1c(C)nc2cc(-c3nc4n(n3)Cc3ccccc3-4)ccc21	87*	95*	86*	91*	·	·
CC(=NNc1nc2ccccc2o1)c1cc2ccccc2cn1	92*	-36	70*	65*	14	10
CC1=CC(C)(C)Nc2ccc(OC(=O)c3ccco3)cc21	9	21	-2	10	13	55*
CC(=O)Nc1cc(-c2cccc(NS(C)(=O)=O)c2)cn2c(-c3cccc(C(C)=O)c3)cnc12	·	38	13	-22	-12	-16
COc1cc(OC)cc(C(=O)NCC(=O)N2CCN(c3ccc(O)cc3)CC2)c1	58*	0	1	10	1	-5
Cc1cc(C(=O)Nc2ccc(CC(=O)O)cc2)c(C)o1	-9	10	7	-8	13	55*
CCOc1cccc(/C=N/Nc2ccc(S(=O)(=O)N(CC)CC)cn2)c1O	90*	-7	30	23	-7	23

Assay outcomes as filed in PubChem BioAssay.
